{
  "source": "PubChem BioAssay (Tox21)",
  "note": "“And” between values parts separate entries of the source, which are not always exact repeats. Equal values may be shown once. Records with an inconclusive call do not appear. A call without a number means that no potency is given here. The source made the active and inactive calls. The call rests on the fitted dose curve; in most records, active means well fitted inhibition curve with a large enough effect in the repeat runs; inconclusive means weak or mixed curves; inactive means no such curve, though single readings can be large or run the other way. Potency means the concentration at half of the fitted maximal effect.",
  "data": [
    {"biological_target": "Cytochrome P450 3A4 (Homo sapiens) (UniProt P08684)", "sequence (P08684 whole entry, looked up)": "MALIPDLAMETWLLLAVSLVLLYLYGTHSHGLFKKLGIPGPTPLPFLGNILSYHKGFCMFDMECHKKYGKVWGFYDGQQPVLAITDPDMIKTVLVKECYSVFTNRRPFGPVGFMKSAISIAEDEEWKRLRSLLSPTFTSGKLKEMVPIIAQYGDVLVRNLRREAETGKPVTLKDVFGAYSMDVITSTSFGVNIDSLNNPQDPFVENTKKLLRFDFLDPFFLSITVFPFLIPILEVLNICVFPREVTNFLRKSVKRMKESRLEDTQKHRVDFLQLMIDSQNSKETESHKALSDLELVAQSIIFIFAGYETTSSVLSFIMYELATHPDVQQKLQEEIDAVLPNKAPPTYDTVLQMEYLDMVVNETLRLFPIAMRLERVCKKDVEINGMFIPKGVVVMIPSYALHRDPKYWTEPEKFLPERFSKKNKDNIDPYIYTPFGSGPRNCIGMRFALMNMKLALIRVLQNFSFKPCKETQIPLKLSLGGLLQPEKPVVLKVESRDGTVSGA", "assay": "Cytochrome P450 Family 3 Subfamily A Member 4 (CYP3A4) small molecule antagonists: luciferase reporter qHTS assay (AID 1671201); further: nearly all actives have a fitted effect of over 50% in size", "conditions": "P450-Glo CYP3A4 enzyme, luciferin luminescence, 1 h; series mostly up to 115 µM", "text": "National Center for Advancing Translational Sciences [NCATS]\nU.S. Environmental Protection Agency [EPA]\nNational Institutes of Environmental Health Sciences [NIEHS]\nNational Toxicology Program [NTP]\nU.S. Food and Drug Administration [FDA]\nCytochrome P450 (CYP) enzymes are membrane-bound hemeproteins that play a key role in metabolism of drugs and xenobiotics. Evaluation of the effect of chemicals on CYP isozymes is useful to minimize the adverse drug reactions and toxicities in drug development process. Tox21 chemicals were tested for their effect on CYP enzyme activities by using P450-Glo (TM) screening systems (Promega Corporation, Madison, WI). These systems provide a luminescent method containing proluciferin substrates and are converted to luciferin products by CYP isozymes. The luciferin products formed are detected with a luciferin detection reagent, and the amount of light produced is proportional to CYP activity. P450-Glo (TM) CYP3A4 screening system (Catalog. No. V9910) was used to detect the compounds that interfere in CYP3A4 activity. The positive control compound used for CYP3A4 assay is ketoconazole (Sigma-Aldrich, St. Louis, MO).\nTox21 Assay Protocol Summary:\nTwo ul of enzyme-substrate mix was dispensed into medium binding white/solid 1536-well plates (Greiner Bio-One North America Inc., Monroe, NC) using a BioRaptr Flying Reagent Dispenser (FRD, Beckman Coulter, Brea, CA). Compounds dissolved in DMSO and positive control (ketoconazole) were transferred to the assay plates at 23 nl using a Pintool station (Wako, San Diego, CA). The assay plates were incubated at room temperature for 10 min. Then 2 ul of NADPH regeneration solution was added to each well of the assay plates using an FRD and incubated at room temperature for 1 h. The reaction was stopped by adding 4 ul of detection reagent using an FRD and after 20 min incubation at room temperature the luminescence signal was measured using a ViewLux plate reader (Perkin Elmer, Shelton, CT). Data were expressed as relative luminescence units.", "values": [
      {"smiles": "O=Nc1ccc(Nc2ccccc2)cc1", "Potency": "8.99 µM (active) and 12.6 µM (active)"},
      {"smiles": "NCCCCCC(=O)O", "Potency": "inactive"},
      {"smiles": "COc1cc(C(=S)N2CCOCC2)ccc1O", "Potency": "inactive"},
      {"smiles": "CC(=O)CC(C)=O", "Potency": "inactive"},
      {"smiles": "CC(C)(C)c1ccc(O)c(C(C)(C)C)c1", "Potency": "35.6 µM (active)"},
      {"smiles": "O=c1n(CC2CO2)c(=O)n(CC2CO2)c(=O)n1CC1CO1", "note": "(stereo not given)", "Potency": "inactive"},
      {"smiles": "CC(C)CCCCCCc1ccc(O)cc1", "Potency": "16.2 µM (active)"},
      {"smiles": "CNC1(C)C2CCC(C2)C1(C)C", "note": "(stereo not given)", "Potency": "inactive"},
      {"smiles": "CCN(CC)c1ccc2c(C)cc(=O)oc2c1", "Potency": "20.2 µM (active) and 31.7 µM (active)"},
      {"smiles": "[Cl][In]([Cl])[Cl]", "Potency": "inactive"},
      {"smiles": "C=CC(=O)OCCCCCCOC(=O)C=C", "Potency": "40.4 µM (active)"},
      {"smiles": "CC(C(O)c1ccc(O)cc1)N1CCC(Cc2ccccc2)CC1", "note": "(stereo not given)", "Potency": "inactive"},
      {"smiles": "CCCC(=O)c1ccccc1", "Potency": "inactive"},
      {"smiles": "C#CC(C)(CC)OC(=O)c1ccccc1C(=O)O", "note": "(stereo not given)", "Potency": "inactive"},
      {"smiles": "CC(C)(C)NCC(O)c1cc(O)cc(O)c1", "note": "(stereo not given)", "Potency": "inactive"},
      {"smiles": "CN1C(=O)c2ccc([N+](=O)[O-])cc2C1=O", "Potency": "39.9 µM (active)"},
      {"smiles": "CC(=O)C1=C(C)[C@@H]2C[C@@]3(C1)[C@H](C)CC[C@H]3C2(C)C", "Potency": "25.2 µM (active)"},
      {"smiles": "CCCCCCC(O)CCCCCCCCCCC(=O)O", "note": "(stereo not given)", "Potency": "inactive"},
      {"smiles": "CCOc1ccccc1C(N)=O", "Potency": "inactive"},
      {"smiles": "O=C(Cl)c1cccc(C(=O)Cl)c1", "Potency": "inactive"},
      {"smiles": "c1ccc2n[nH]nc2c1", "Potency": "inactive"},
      {"smiles": "O=C(O)c1cc(Cl)cc(Cl)c1", "Potency": "inactive"},
      {"smiles": "O=C1OC2(c3ccc(O)cc3Oc3cc(O)ccc32)c2ccccc21", "Potency": "inactive"},
      {"smiles": "CCN(CC)C(=O)Nc1ccc(OCC(O)CNC(C)(C)C)c(C(C)=O)c1", "note": "(stereo not given)", "Potency": "inactive"},
      {"smiles": "CC(=O)N[C@@H](CS)C(=O)O", "Potency": "inactive"},
      {"smiles": "CCCCOCCOC(=O)c1ccccc1C(=O)OCCOCCCC", "Potency": "12.4 µM (active) and 17.8 µM (active)"},
      {"smiles": "CC(N)=O", "Potency": "inactive"},
      {"smiles": "BrC1CCC(Br)C(Br)CCC(Br)C(Br)CCC1Br", "note": "(stereo not given)", "Potency": "1.41 µM (active) and 1.51 µM (active)"},
      {"smiles": "CCn1c2ccccc2c2cc(N)ccc21", "Potency": "1.77 µM (active) and 5.64 µM (active) and 31.7 µM (active)"},
      {"smiles": "Cc1cc(OCCOCC[N+](C)(C)Cc2ccccc2)ccc1C(C)(C)CC(C)(C)C", "Potency": "inactive"},
      {"smiles": "O=C(O)c1cccc(C(=O)O)c1", "Potency": "inactive"},
      {"smiles": "Nc1ccc(O)cc1", "Potency": "37 µM (active)"},
      {"smiles": "c1ccc2cc3c(ccc4ccccc43)cc2c1", "Potency": "inactive"},
      {"smiles": "COC(=O)/C=C/c1ccccc1", "Potency": "inactive"},
      {"smiles": "Cc1cccc(O)c1C", "Potency": "inactive"},
      {"smiles": "O=C(O)Cn1cnnn1", "Potency": "inactive"},
      {"smiles": "O=Cc1ccc(Cl)cc1", "Potency": "inactive"},
      {"smiles": "CCN1CCCC1CNC(=O)c1cc(S(=O)(=O)CC)c(N)cc1OC", "note": "(stereo not given)", "Potency": "inactive"},
      {"smiles": "OCCN1CCNCC1", "Potency": "inactive"},
      {"smiles": "CCCCCCCCCCCCc1ccccc1O", "Potency": "31.3 µM (active) and 63.3 µM (active)"}
    ]}
  ]
}
